According to PubChem BioAssay:
Calls of active or inactive are those of the source. Unless noted, the rule behind the calls is not given here.

Tests used:
[1] = anti-His antibody binders, primary screen, artefact control for SMM control protein annotation, biochemical, small-molecule microarray, 635 nm fluorescence (AID 1128); conditions: anti-His Alexa647 antibody binding, higher = more signal;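 note: score merges feature fluorescence with signal-to-noise for each printed compound spot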
[2] = test system: Human papillomavirus type 1a E7 protein (residues 1-88); assay: HPV1a E7 small-molecule binders, primary screen, biochemical, small-molecule microarray, residues 1-88, 635 nm (AID 1129); conditions: small-molecule microarray binding, fluorescence 635 nm; higher = more signal
[3] = target: Focal adhesion kinase 1 (Homo sapiens) (UniProt Q05397); assay: small-molecule microarray binders of FAK, primary screen, biochemical, 635/667 nm fluorescence, BSA, DTT (AID 1130); conditions: PTK2 binding, 635 nm fluorescence, higher = more signal;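 note: composite of spot emission at 667 nm and signal to noise over triplicate slides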
Chain of Focal adhesion kinase 1 (Homo sapiens) (Q05397 whole entry, looked up): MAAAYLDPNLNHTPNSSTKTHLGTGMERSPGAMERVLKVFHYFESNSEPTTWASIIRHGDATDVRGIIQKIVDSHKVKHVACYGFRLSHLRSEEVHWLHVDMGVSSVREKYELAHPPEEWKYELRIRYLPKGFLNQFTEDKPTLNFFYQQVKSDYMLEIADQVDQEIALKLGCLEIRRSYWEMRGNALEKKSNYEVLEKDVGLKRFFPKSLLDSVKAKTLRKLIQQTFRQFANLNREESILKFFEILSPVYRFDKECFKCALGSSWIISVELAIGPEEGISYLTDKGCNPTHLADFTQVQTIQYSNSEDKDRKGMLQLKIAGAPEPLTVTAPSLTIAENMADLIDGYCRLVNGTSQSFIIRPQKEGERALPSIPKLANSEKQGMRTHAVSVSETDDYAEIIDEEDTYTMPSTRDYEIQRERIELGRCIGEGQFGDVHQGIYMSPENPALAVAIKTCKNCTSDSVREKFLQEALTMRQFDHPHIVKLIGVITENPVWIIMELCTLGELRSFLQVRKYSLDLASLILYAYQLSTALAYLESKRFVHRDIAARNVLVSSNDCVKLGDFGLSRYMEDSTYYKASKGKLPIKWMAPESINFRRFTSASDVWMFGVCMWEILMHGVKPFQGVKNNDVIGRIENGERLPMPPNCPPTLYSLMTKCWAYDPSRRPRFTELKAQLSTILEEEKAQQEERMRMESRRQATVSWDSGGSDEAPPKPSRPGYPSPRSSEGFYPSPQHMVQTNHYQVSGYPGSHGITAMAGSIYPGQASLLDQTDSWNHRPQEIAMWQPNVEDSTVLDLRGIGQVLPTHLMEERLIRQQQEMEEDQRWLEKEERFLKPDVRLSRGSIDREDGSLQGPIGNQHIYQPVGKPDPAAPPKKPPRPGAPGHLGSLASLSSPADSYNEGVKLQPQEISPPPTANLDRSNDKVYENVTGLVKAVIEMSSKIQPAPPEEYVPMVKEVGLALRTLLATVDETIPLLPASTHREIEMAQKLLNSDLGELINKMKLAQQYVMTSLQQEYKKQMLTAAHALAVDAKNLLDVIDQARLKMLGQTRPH

[4] = test system: Fibrinogen (Alexa647-labelled); assay: fibrinogen binders on compound microarrays, profiling panel, artefact control for SMM control-protein annotation, biochemical, small-molecule microarray, 635/667 nm fluorescence (AID 1131); conditions: fibrinogen-A647 binding fluorescence, higher = more signal;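 note: z-score merges 667 nm fluorescence with per-spot signal-to-noise over triplicate slides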
[5] = target: Follistatin (Homo sapiens) (UniProt P19883); assay: follistatin binders on small-molecule microarrays, primary screen, biochemical, small-molecule microarray, 635/667 nm fluorescence (AID 1132); conditions: FST binding, 635 nm fluorescence, higher = more signal
Chain of Follistatin (Homo sapiens) (P19883 whole entry, looked up): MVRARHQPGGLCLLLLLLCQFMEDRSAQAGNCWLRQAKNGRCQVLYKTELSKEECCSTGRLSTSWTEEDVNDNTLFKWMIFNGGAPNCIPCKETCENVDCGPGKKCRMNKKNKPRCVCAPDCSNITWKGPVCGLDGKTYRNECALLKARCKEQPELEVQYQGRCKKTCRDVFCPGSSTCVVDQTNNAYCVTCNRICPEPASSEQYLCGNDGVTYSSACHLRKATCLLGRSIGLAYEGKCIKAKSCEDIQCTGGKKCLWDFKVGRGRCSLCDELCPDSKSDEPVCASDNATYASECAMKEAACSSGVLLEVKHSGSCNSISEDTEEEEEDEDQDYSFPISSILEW

[6] = target: Fibroblast growth factor 2 (Homo sapiens) (UniProt P09038); assay: FGF2 binders on small-molecule microarrays, primary screen, biochemical, small-molecule microarray, 635/667 nm fluorescence (AID 1133); conditions: small-molecule microarray binding, FGF2, fluorescence 635/667; higher = more signal
Chain of Fibroblast growth factor 2 (Homo sapiens) (P09038 whole entry, looked up): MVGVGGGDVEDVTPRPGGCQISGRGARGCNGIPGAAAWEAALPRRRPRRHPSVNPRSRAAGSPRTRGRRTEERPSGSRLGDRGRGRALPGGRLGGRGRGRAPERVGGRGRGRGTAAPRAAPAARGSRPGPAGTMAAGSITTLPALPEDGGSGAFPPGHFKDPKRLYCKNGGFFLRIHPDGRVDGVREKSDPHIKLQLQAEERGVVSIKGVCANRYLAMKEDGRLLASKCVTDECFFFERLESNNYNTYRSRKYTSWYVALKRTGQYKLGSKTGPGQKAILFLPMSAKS

[7] = mitochondrial membrane potential change in A549 cells, profiling panel, cell-based, JC-1 fluorescence, basal, 24 h, 100 nL (AID 1138); conditions: higher = more signal;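 note: A549 lung adenocarcinoma cells under basal conditions with no added stimulus; test concentration not given here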
[8] = test system: Lefty1; assay: Lefty1 binders on small-molecule microarrays, primary screen, biochemical, small-molecule microarray, 635/667 nm fluorescence (AID 1139); conditions: small-molecule microarray binding, fluorescence 635/667; higher = more signal
[9] = test system: wheat germ agglutinin (Triticum aestivum), Alexa647-labelled; assay: wheat germ agglutinin binders on compound microarrays, profiling panel, artefact control for SMM control-protein annotation, biochemical, small-molecule microarray, 635/667 nm fluorescence (AID 1140); conditions: WGA-A647 binding, 635 nm fluorescence, higher = more signal;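 note: score merges 667 nm feature emission with signal to noise over triplicate slides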
[10] = target: Luciferin 4-monooxygenase (Photinus pyralis) (UniProt P08659); assay: firefly luciferase enzyme inhibitors, primary screen, biochemical, luminescence, purified enzyme, 2006 set (AID 1141); conditions: SteadyGlo luminescence, 30 min, higher = more signal, called active from +8 up or from −8 down;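 note: cell-free assay with purified firefly luciferase at 100 ng per well in PBS; test concentration not given here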
Chain of Luciferin 4-monooxygenase (Photinus pyralis) (P08659 whole entry, looked up): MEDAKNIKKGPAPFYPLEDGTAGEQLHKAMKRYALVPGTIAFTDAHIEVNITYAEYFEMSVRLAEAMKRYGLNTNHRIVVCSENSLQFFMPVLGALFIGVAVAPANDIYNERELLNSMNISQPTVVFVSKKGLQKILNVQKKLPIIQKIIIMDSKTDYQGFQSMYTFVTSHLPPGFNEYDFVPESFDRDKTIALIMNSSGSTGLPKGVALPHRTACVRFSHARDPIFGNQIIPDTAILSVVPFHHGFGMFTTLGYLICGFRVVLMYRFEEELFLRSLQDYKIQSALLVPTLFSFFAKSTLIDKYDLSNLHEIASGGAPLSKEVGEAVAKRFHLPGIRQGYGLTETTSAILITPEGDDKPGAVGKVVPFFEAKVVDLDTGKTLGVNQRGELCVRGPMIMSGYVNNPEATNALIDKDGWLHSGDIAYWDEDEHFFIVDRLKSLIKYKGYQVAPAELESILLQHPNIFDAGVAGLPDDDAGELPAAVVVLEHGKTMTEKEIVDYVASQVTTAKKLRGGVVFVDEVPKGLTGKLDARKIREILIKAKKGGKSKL

[11] = test system: Wnt5a (protein binding on small-molecule microarray); assay: Wnt5a binders on small-molecule microarray, primary screen, biophysical, 635/667 nm fluorescence (AID 1142); conditions: 635 nm fluorescence, higher = more signal;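 note: fluorescence read at 667 nm with signal to noise per printed feature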
[12] = cell viability in Huh7 cells, primary screen, cytotoxicity control for HCV replication inhibitor project, CellTiter-Glo luminescence, basal, 48 h (AID 1143); conditions: Huh7 HCV replicon, higher = more signal, called active from +8 up or from −8 down;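 note: Huh7 hepatoma cells carrying a hepatitis C replication reporter with no stimulus; test concentration not given here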
[13] = P. aeruginosa biofilm formation inhibitors, primary screen, PAO1 strain, BacTiter-Glo luminescence, LB-PBS (AID 1144); conditions: 12 h, higher = more signal
[14] = CREB reporter modulators without forskolin, primary screen, cell-based, PC12, CRE-LacZ reporter, unstimulated (AID 1145); conditions: no forskolin, luminescence, 4.5 h, higher = more signal, called active from +8 up or from −8 down
[15] = CREB reporter modulators under forskolin, primary screen, cell-based, PC12, CRE-LacZ reporter, forskolin-stimulated (AID 1146); conditions: luminescence, 4.5 h, higher = more signal, called active from +8 up or from −8 down;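 note: PC12 cells with 6xCRE LacZ reporter stimulated by forskolin 10 µM; beta-galactosidase reporter signal reflecting CREB driven transcription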
[16] = target: Streptavidin (Streptomyces avidinii) (UniProt P22629); assay: streptavidin binders on small-molecule microarray, primary screen, artefact control for SMM compound annotation, biophysical, 635/667 nm fluorescence (AID 1147); conditions: streptavidin binding, higher = more signal;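 note: signal reflects streptavidin binding to arrayed compounds as a control protein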
Chain of Streptavidin (Streptomyces avidinii) (P22629 whole entry, looked up): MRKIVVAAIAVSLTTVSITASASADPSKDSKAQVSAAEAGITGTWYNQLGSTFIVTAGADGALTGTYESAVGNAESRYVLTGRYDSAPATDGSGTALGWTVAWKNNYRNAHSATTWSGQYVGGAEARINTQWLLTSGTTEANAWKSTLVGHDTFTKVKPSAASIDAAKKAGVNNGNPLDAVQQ

[17] = small-molecule binders of probe aInhba, primary screen, biochemical, small-molecule microarray, 635/667 nm fluorescence (AID 1148); conditions: higher = more signal;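 note: score merges 667nm spot fluorescence with signal-to-noise for antibody binding to printed compounds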
[18] = target: Torsin-1A (Homo sapiens) (UniProt O14656); assay: torsin A binders from cell lysate, primary screen, small-molecule microarray, wild-type, 635/667 nm (AID 1149); conditions: COS7 hTOR1A-WT lysate, 635 nm fluorescence, higher = more signal
Chain of Torsin-1A (Homo sapiens) (O14656 whole entry, looked up): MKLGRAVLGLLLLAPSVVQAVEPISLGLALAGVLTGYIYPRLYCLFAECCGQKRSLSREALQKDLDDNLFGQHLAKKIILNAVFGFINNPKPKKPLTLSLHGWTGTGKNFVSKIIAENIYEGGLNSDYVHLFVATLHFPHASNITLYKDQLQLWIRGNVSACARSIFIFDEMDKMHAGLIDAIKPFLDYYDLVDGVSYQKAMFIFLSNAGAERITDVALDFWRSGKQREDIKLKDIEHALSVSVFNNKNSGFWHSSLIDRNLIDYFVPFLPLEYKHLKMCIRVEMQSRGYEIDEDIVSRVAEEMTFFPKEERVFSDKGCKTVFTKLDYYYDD

[19] = target: Torsin-1A (Homo sapiens) (UniProt O14656); assay: small-molecule binders of mutant TOR1A in lysate, primary screen, cell lysate, small-molecule microarray, COS7 lysate, 635/667 nm fluorescence (AID 1150); conditions: COS7 hTOR1A mutant lysate, 635 nm fluorescence, higher = more signal;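 note: score pools 667 nm emission and signal to noise measuring lysate protein binding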
[20] = test system: Sonic hedgehog protein (Shh); assay: small-molecule binders of Shh protein, primary screen, biochemical, small-molecule microarray, 635/667 nm fluorescence (AID 1151); conditions: small-molecule microarray binding, 635 nm fluorescence; higher = more signal;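 note: Shh protein binding to compounds spotted on small-molecule microarray slides; score combines spot fluorescence intensity with signal-to-noise across triplicate slides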

| Compound | composite z-score [1] | composite z-score [2] | composite z-score [3] | composite z-score [4] | composite z-score [5] | composite z-score [6] | z-score [7] | composite z-score [8] | composite z-score [9] | z-score [10] | composite z-score [11] | z-score [12] | z-score [13] | z-score [14] | z-score [15] | composite z-score [16] | composite z-score [17] | composite z-score [18] | composite z-score [19] | composite z-score [20] |
| --- | --- | --- | --- | --- | --- | --- | --- | --- | --- | --- | --- | --- | --- | --- | --- | --- | --- | --- | --- | --- |
| CO[C@H]1O[C@H](CO)[C@@H](OC(=O)Nc2ccc3c(c2)OCO3)[C@H](OC(=O)c2cc3ccccc3[nH]2)[C@H]1OC(=O)c1cc2ccccc2[nH]1 | 0.935 | -0.174 | 0.622 | -0.3 | 0.372 | 0.791 | -1.56 | 0.366 | -0.0971 | -2.78 (inactive) | 0.0957 | -2.92 (inactive) | -1.37 (inactive) | 1.03 (inactive) | -1.29 (inactive) | 0.483 | -0.128 | 0.103 | -0.214 | 0.458 |
| C=CCC(OC(C)=O)[C@@H]1[C@@H](N(Cc2cc3ccccc3o2)C(=O)Cc2ccc(F)cc2)c2cc(OCCCO)ccc2N1C(=O)c1ccc2ccccc2c1 (stereo not given in full) | -0.232 | -0.835 | -0.167 | -1.03 | 0.722 | -0.143 | 1.08 | 0.777 | 0.181 | -0.514 (inactive) | 0.117 | -0.008 (inactive) | 0.101 (inactive) | 2.6 (inactive) | 0.86 (inactive) | 0.0943 | -0.176 | -0.312 | 0.237 | 0.697 |
| O=C1C=C(c2ccccc2)C(=O)c2ccc([C@H]3Oc4ccccc4S(=O)(=O)N4CCC[C@@H]34)cc21 | -0.398 | -0.315 | -0.29 | -0.506 | 0.428 | -0.0096 | -1.69 | 0.203 | -0.0704 | -2.04 (inactive) | 0.34 | -6.42 (inactive) | 0.016 (inactive) | 9.47 (active) | 33 (active) | -0.309 | -0.258 | 0.0359 | 1.97 | 0.222 |
| C=CCC(OC(C)=O)[C@@H]1[C@@H](N(Cc2ccc(-c3cccc(C(F)(F)F)c3)o2)C(=O)c2ccc(C)cc2)c2cc(OCCCO)ccc2N1C(=O)c1ccc2ccccc2c1 (stereo not given in full) | -0.276 | -0.207 | 0.187 | 0.188 | 0.908 | 0.0013 | 1.23 | 0.398 | -0.0998 | -0.0536 (inactive) | 0.0344 | -0.478 (inactive) | -1.39 (inactive) | -0.519 (inactive) | 0.291 (inactive) | 0.203 | -0.024 | -0.361 | -0.0628 | 0.772 |
| CC(CO)N1C(=O)[C@@H]2[C@H]3C(=O)OCC=C[C@H]3OC23C=CCN(Cc2ccccc2)C(=O)[C@@H]13 (stereo not given in full) | 0.543 | -0.696 | 0.769 | -0.854 | -0.139 | -0.173 | -0.376 | -0.279 | 0.22 | -3.05 (inactive) | 0.0691 | 0.0021 (inactive) | -1.11 (inactive) | -1.44 (inactive) | -1.08 (inactive) | -0.245 | -0.21 | -1.32 | -0.14 | -0.0627 |
| COC(=O)c1c2oc(c1C(=O)OC)C(=O)N(C)Cc1cn(nn1)C[C@H](Cc1ccccc1)NC(=O)N[C@H](CO)CC2 | -0.0688 | -1.52 | -0.27 | -1.15 | -0.0414 | -0.438 | -0.209 | 0.244 | -0.272 | 0.247 (inactive) | -0.334 | 0.336 (inactive) | 0.553 (inactive) | 0.148 (inactive) | -0.324 (inactive) | -0.403 | -0.0576 | -0.794 | -0.641 | 0.624 |
| CCOC(=O)C1CCCCN1 (stereo not given) | 0.313 | 0.859 | -0.0288 | 0.367 | 0.599 | 0.522 | -0.0223 | 0.589 | 0.109 | 0.48 (inactive) | 0.781 | 0.319 (inactive) | 0.566 (inactive) | -0.788 (inactive) | -0.398 (inactive) | 0.412 | 0.705 | 0.544 | 0.388 | 0.506 |
| CN(C)CCCCNC(=O)[C@@H]1C[C@@H]2C(=O)N[C@@H](Cc3ccccc3)C(=O)N2[C@@H]1c1cccc(OCCO)c1 | 2.09 | 0.579 | -0.0323 | 0.513 | 1.33 | 1.75 | 1.53 | 1.65 | 0.645 | -2.68 (inactive) | 1.2 | -1.6 (inactive) | -0.133 (inactive) | 0.431 (inactive) | -0.903 (inactive) | -0.351 | 0.0543 | 0.75 | 1.54 | 1.55 |
| COCCCNC(=O)[C@@]1(Cc2ccccc2CN=[N+]=[N-])N=C(c2ccc(OCCCO)cc2)O[C@H]1c1ccccc1 | 1.75 | 1.23 | 0.895 | 0.991 | 1.25 | 0.14 | -0.0671 | 0.365 | 0.73 | 0.094 (inactive) | 0.919 | -4.74 (inactive) | -0.688 (inactive) | 0.391 (inactive) | 0.145 (inactive) | 0.284 | 0.0872 | 0.821 | 1.26 | -0.715 |
| COC(=O)[C@@]1(Cc2ccccc2)[C@H]2c3cc(C(=O)N(C)C)n(CCN4CNCC4=O)c3C[C@H]2CN1C(=O)c1ccccc1 | 3.19 | 0.644 | -0.619 | -1.2 | -0.64 | -0.8 | 0.697 | -2.13 | 1.45 | 0.394 (inactive) | 0.569 | 0.106 (inactive) | -0.505 (inactive) | 0.0007 (inactive) | 0.547 (inactive) | 1.54 | 1.28 | 3.83 | 4.06 | -1.85 |
